# Results reported in article PMC7862700, “An all-to-all approach to the identification of sequence-specific readers for epigenetic DNA modifications on cytosine”.
# Legend:
# Assay in all cases: DAPPL (digital affinity profiling via proximity ligation, sequencing); 10 mM Tris-HCl pH 7.5, 50 mM NaCl, 1 mM DTT, 4% glycerol, room temperature, 30 min; GST-TFs on glutathione beads, 16-mer random dsDNA library, 0.1% formaldehyde crosslink after washing; high values mean tight binding
# FLI1 = biological target: T1, FLI1 (Homo sapiens, UniProt Q01543 1-452); details: protein: recombinant; tags: N-terminal GST; dsDNA, one strand shown
# T1 sequence: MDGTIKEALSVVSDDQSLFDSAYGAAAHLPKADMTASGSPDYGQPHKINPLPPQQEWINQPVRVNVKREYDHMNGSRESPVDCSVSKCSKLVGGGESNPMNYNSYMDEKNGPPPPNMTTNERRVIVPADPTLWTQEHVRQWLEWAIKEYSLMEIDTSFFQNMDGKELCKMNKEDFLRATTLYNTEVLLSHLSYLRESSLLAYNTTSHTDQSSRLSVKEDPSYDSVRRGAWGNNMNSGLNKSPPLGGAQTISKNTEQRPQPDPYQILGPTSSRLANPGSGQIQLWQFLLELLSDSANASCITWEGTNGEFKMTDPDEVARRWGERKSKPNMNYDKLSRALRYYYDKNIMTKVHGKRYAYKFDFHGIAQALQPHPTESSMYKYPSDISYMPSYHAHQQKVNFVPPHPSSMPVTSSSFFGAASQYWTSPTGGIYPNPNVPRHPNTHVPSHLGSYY
# Summary of the method: (§1)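 Human transcription factors were made in yeast as GST fusions, captured on glutathione beads and barcoded with DNA. With a tag-only sample included, the pool was incubated with 200 nmole of a random double-stranded 16-mer DNA library in Tris/NaCl/DTT/glycerol buffer at room temperature for 30 min, then crosslinked with 0.1% formaldehyde after washing, ligated by proximity, amplified and sequenced. For binding signal, each hexamer's read frequency for a factor is divided by its frequency for the tag-only sample.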
# ELK1 = biological target: T2, ELK1 (Homo sapiens, UniProt P19419 1-428); details: protein: recombinant; tags: N-terminal GST; dsDNA, one strand shown
# T2 sequence: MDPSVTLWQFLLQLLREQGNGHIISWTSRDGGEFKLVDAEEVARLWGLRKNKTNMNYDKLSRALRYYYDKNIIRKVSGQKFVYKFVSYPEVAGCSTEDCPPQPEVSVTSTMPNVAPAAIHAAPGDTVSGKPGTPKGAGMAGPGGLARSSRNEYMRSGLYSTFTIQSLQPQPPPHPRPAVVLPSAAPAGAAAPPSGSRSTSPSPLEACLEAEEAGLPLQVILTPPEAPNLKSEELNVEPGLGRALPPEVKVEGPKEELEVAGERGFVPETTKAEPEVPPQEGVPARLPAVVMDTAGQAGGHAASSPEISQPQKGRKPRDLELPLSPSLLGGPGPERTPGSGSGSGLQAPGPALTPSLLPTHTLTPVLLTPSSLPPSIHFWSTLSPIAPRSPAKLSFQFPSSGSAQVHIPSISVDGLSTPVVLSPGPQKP
# Summary of the method: as §1
# GABPA = biological target: T3, GABPA (Homo sapiens, UniProt Q06546 1-454); details: protein: recombinant; tags: N-terminal GST; dsDNA, one strand shown
# T3 sequence: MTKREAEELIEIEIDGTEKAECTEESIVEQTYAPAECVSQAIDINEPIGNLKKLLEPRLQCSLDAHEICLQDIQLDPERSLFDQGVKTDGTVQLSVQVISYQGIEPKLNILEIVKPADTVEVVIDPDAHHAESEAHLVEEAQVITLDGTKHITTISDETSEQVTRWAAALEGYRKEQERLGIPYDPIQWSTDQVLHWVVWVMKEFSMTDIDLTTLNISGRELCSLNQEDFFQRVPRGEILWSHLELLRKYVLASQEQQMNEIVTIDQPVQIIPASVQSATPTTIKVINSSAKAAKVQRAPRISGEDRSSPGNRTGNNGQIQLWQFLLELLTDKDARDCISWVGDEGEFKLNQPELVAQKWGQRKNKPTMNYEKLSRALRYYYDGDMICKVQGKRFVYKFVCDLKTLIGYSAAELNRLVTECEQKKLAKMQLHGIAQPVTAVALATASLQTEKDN
# Summary of the method: as §1
# ERG = biological target: T4, ERG (Homo sapiens, UniProt P11308 1-479); details: protein: recombinant; tags: N-terminal GST; dsDNA, one strand shown
# T4 sequence: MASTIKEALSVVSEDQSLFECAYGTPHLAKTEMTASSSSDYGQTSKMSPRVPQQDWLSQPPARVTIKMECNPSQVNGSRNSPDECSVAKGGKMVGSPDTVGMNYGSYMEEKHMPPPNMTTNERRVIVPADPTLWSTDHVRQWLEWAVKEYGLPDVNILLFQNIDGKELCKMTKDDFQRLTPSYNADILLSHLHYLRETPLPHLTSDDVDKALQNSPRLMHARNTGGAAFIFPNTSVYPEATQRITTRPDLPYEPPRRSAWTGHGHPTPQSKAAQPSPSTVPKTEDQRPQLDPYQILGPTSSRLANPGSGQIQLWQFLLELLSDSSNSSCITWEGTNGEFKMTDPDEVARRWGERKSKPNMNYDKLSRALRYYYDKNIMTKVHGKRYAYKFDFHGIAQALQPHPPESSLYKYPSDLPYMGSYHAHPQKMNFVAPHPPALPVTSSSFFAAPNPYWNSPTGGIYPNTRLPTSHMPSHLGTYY
# Summary of the method: as §1
# ELF1 = ELF1 (Homo sapiens, UniProt P32519 1-619); details: protein: recombinant; tags: N-terminal GST; dsDNA, one strand shown
# Summary of the method: as §1
# EHF = biological target: T5, EHF (Homo sapiens, UniProt Q9NZC4 1-300); details: protein: recombinant; tags: N-terminal GST; dsDNA, one strand shown
# T5 sequence: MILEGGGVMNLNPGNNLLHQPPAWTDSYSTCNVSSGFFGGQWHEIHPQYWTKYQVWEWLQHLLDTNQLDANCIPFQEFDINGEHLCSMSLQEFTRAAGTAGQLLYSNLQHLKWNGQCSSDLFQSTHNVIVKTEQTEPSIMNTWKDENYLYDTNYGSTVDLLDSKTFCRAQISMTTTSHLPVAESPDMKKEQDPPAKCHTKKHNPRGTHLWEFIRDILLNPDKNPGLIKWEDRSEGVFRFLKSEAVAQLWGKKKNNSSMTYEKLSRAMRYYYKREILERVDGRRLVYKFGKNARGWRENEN
# Summary of the method: as §1
# SPI1 = SPI1 (Homo sapiens, UniProt P17947 1-270); details: protein: recombinant; tags: N-terminal GST; dsDNA, one strand shown
# Summary of the method: as §1
# SPIB = SPIB (Homo sapiens, UniProt Q01892 1-262); details: protein: recombinant; tags: N-terminal GST; dsDNA, one strand shown
# Summary of the method: as §1
# ELK3 = biological target: T6, ELK3 (Homo sapiens, UniProt P41970 1-407); details: protein: recombinant; tags: N-terminal GST; dsDNA, one strand shown
# T6 sequence: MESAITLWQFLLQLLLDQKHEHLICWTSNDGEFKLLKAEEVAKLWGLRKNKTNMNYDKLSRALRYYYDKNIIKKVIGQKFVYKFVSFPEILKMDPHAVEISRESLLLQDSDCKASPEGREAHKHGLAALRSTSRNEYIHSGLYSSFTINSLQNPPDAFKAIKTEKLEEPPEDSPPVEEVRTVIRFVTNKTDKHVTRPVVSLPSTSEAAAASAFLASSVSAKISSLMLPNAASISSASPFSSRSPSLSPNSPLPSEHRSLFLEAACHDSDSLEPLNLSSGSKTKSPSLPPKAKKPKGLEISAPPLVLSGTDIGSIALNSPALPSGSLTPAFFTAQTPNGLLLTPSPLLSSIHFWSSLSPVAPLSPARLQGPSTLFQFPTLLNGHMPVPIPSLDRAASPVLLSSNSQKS
# Summary of the method: as §1
# FEV = biological target: T7, FEV (Homo sapiens, UniProt Q99581 1-238); details: protein: recombinant; tags: N-terminal GST; dsDNA, one strand shown
# T7 sequence: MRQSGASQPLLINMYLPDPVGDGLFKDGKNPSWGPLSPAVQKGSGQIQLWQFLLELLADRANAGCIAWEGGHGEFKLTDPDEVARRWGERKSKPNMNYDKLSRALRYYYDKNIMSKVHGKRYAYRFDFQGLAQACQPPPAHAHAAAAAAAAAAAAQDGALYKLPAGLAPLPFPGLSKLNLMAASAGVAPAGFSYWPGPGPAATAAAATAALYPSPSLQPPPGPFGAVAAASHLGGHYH
# Summary of the method: as §1
# ETV5 = ETV5 (Homo sapiens, UniProt P41161 1-510); details: protein: recombinant; tags: N-terminal GST; dsDNA, one strand shown
# Summary of the method: as §1
# HSF1 = HSF1 (Homo sapiens, UniProt Q00613 1-529); details: protein: recombinant; tags: N-terminal GST; chain copies: 3; dsDNA, one strand shown
# Summary of the method: as §1
# SPIC = biological target: T8, SPIC (Homo sapiens, UniProt Q8N5J4 1-248); details: protein: recombinant; tags: N-terminal GST; dsDNA, one strand shown
# T8 sequence: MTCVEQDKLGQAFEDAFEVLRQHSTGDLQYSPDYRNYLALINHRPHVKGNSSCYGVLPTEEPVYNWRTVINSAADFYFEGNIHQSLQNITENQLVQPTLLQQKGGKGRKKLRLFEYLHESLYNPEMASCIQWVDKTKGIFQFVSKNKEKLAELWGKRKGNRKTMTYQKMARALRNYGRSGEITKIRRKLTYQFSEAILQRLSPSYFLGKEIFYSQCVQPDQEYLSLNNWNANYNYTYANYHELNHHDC
# Summary of the method: as §1
# ELF4 = ELF4 (Homo sapiens, UniProt Q99607 1-663); details: protein: recombinant; tags: N-terminal GST; dsDNA, one strand shown
# Summary of the method: as §1
# ELK4 = biological target: T9, ELK4 (Homo sapiens, UniProt P28324-2 1-405); details: protein: recombinant; tags: N-terminal GST; dsDNA, one strand shown
# T9 sequence: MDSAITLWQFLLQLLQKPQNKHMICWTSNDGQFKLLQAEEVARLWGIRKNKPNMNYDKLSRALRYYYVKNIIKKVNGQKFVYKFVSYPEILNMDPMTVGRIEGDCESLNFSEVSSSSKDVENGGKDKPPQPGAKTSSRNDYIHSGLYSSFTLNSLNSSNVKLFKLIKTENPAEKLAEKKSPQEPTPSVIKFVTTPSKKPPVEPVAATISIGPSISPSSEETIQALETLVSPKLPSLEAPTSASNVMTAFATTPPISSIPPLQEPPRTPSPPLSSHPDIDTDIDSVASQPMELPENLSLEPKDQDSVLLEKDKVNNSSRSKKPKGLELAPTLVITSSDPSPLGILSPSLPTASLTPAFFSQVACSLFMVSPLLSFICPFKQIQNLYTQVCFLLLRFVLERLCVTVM
# Summary of the method: as §1
# ETV2 = biological target: T10, ETV2 (Homo sapiens, UniProt O00321 1-342); details: protein: recombinant; tags: N-terminal GST; dsDNA, one strand shown
# T10 sequence: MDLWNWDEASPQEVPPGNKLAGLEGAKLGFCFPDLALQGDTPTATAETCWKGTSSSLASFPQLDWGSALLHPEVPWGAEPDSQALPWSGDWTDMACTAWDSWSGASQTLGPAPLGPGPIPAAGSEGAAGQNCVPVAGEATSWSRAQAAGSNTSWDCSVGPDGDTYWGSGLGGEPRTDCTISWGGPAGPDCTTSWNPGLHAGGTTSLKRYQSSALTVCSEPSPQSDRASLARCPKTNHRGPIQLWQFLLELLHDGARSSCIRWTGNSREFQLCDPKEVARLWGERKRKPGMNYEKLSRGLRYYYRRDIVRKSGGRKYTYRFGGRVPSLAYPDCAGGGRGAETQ
# Summary of the method: as §1
# ELF3 = biological target: T11, ELF3 (Homo sapiens, UniProt P78545 1-371); details: protein: recombinant; tags: N-terminal GST; dsDNA, one strand shown
# T11 sequence: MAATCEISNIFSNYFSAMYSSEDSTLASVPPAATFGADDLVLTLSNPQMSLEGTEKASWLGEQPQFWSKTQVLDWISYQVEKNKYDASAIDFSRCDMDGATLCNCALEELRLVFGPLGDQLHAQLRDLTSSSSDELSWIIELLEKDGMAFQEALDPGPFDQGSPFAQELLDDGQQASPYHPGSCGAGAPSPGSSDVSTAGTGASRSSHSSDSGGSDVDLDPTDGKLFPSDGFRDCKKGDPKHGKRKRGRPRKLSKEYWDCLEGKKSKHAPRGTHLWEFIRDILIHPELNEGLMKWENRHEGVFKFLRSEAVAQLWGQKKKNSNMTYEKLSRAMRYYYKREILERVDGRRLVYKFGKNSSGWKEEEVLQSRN
# Summary of the method: as §1
# CRX = CRX (Homo sapiens, UniProt O43186 1-299); details: protein: recombinant; tags: N-terminal GST; dsDNA, one strand shown
# Summary of the method: as §1
# ETV1 = ETV1 (Homo sapiens, UniProt P50549 1-477); details: protein: recombinant; tags: N-terminal GST; dsDNA, one strand shown
# Summary of the method: as §1
# Sequence of SPIB (Q01892 whole entry): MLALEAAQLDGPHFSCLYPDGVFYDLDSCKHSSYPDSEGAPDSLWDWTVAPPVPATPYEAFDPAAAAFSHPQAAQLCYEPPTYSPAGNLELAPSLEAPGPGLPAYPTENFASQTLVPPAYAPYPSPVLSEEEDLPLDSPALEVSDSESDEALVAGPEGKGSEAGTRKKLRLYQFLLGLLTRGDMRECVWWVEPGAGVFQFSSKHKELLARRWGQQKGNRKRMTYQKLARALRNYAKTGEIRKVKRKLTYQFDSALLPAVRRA
# Sequence of ETV5 (P41161 whole entry): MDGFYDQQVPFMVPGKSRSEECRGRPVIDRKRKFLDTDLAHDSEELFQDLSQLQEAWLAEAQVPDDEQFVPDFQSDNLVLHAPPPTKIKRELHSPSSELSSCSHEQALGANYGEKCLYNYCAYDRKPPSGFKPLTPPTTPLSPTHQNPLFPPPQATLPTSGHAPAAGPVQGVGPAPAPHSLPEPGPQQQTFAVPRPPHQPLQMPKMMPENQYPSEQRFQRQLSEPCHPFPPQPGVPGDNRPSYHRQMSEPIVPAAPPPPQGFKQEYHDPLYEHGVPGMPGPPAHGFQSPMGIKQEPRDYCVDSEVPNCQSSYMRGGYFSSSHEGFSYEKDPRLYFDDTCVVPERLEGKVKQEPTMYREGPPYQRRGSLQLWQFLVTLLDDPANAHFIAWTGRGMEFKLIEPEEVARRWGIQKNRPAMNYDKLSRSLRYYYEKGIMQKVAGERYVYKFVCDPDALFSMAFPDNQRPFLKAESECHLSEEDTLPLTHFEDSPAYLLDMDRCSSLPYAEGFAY
# Sequence of ELF4 (Q99607 whole entry): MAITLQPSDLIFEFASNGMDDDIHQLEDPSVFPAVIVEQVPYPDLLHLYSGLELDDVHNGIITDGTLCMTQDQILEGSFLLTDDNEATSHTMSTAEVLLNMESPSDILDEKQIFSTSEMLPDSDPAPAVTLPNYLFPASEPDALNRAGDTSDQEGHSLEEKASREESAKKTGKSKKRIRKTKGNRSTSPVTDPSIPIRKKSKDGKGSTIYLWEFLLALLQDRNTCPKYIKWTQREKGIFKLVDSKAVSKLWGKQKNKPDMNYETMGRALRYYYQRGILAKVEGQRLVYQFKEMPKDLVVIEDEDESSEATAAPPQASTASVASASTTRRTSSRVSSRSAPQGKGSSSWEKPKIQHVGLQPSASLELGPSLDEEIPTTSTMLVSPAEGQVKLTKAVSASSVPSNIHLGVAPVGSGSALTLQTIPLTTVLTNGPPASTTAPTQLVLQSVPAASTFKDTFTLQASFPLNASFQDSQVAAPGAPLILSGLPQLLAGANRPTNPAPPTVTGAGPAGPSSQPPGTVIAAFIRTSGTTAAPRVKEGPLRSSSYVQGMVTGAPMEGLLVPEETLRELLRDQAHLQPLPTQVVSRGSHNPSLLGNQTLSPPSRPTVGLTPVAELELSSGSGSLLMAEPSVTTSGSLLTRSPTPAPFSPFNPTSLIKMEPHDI
# Sequence of HSF1 (Q00613 whole entry): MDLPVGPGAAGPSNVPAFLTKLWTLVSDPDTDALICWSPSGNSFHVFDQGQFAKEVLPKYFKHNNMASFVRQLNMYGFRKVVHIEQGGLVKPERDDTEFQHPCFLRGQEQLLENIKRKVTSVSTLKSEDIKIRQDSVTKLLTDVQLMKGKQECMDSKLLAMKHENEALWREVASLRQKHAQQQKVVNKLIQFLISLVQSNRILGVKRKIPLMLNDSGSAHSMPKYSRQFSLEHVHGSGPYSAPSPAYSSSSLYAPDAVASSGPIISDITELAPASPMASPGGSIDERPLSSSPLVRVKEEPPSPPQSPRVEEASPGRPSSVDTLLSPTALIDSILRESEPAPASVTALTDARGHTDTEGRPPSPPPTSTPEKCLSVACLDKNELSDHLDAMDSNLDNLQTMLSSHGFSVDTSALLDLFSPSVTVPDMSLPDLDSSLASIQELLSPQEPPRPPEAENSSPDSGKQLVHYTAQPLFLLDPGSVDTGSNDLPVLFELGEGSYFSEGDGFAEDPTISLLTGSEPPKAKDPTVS
# Sequence of CRX (O43186 whole entry): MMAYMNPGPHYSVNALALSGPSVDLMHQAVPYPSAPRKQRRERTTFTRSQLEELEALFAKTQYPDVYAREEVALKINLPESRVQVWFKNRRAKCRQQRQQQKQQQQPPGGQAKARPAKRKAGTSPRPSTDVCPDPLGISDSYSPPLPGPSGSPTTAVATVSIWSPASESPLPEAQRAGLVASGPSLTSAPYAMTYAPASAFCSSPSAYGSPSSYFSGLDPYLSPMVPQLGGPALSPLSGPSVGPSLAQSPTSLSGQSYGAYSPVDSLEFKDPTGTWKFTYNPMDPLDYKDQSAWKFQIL
# Sequence of ETV1 (P50549 whole entry): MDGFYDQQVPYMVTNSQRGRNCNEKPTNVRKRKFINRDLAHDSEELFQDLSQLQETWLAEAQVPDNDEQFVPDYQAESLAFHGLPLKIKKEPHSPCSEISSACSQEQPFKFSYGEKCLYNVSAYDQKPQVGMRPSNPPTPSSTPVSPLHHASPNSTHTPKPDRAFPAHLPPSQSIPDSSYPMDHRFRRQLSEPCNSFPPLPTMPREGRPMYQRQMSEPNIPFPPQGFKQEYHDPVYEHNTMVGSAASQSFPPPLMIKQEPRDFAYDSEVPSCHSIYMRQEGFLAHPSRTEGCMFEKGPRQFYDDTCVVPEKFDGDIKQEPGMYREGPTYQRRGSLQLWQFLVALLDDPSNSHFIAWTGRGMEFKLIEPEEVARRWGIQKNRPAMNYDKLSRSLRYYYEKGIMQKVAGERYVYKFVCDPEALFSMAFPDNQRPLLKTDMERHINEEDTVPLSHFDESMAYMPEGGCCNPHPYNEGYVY
# Sequence of ELF1 (P32519 whole entry): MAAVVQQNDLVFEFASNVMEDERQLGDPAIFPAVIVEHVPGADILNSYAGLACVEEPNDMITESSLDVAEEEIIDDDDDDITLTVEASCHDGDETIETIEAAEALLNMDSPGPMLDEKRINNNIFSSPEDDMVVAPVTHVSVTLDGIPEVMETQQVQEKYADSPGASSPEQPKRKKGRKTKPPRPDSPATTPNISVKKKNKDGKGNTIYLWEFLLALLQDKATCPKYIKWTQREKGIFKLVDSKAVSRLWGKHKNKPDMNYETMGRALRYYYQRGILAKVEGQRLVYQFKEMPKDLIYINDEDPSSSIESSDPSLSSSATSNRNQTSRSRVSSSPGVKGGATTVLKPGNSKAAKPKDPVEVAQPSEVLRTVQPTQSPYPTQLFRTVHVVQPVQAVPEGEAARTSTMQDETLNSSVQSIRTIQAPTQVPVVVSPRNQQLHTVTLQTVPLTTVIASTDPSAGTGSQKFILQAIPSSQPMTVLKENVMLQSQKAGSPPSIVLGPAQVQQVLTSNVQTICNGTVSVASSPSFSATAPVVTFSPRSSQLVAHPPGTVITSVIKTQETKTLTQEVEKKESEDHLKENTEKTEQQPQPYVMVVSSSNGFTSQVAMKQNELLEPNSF
sequence,measurement,setting,value
TACCTA,binding signal,FLI1,"1.32 fold enrichment (6-mer frequency, TF over GST control)"
same,binding signal,ELK1,"1.26 fold enrichment (6-mer frequency, TF over GST control)"
same,binding signal,GABPA,"1.24 fold enrichment (6-mer frequency, TF over GST control)"
same,binding signal,ERG,"1.13 fold enrichment (6-mer frequency, TF over GST control)"
same,binding signal,ELF1,"1.34 fold enrichment (6-mer frequency, TF over GST control)"
same,binding signal,EHF,"1.22 fold enrichment (6-mer frequency, TF over GST control)"
same,binding signal,SPI1,"1.28 fold enrichment (6-mer frequency, TF over GST control)"
same,binding signal,SPIB,"1.22 fold enrichment (6-mer frequency, TF over GST control)"
same,binding signal,ELK3,"1.23 fold enrichment (6-mer frequency, TF over GST control)"
same,binding signal,FEV,"1.2 fold enrichment (6-mer frequency, TF over GST control)"
same,binding signal,ETV5,"1.31 fold enrichment (6-mer frequency, TF over GST control)"
same,binding signal,HSF1,"1.28 fold enrichment (6-mer frequency, TF over GST control)"
same,binding signal,SPIC,"1.19 fold enrichment (6-mer frequency, TF over GST control)"
same,binding signal,ELF4,"1.3 fold enrichment (6-mer frequency, TF over GST control)"
same,binding signal,ELK4,"1.35 fold enrichment (6-mer frequency, TF over GST control)"
same,binding signal,ETV2,"1.21 fold enrichment (6-mer frequency, TF over GST control)"
same,binding signal,ELF3,"1.3 fold enrichment (6-mer frequency, TF over GST control)"
same,binding signal,CRX,"1.55 fold enrichment (6-mer frequency, TF over GST control)"
same,binding signal,ETV1,"1.34 fold enrichment (6-mer frequency, TF over GST control)"
